Screening data from PubChem.
This is a sample that favours compounds with a hit; in the whole collection about 2.8% have one here.
Peg3 prom inh = inhibitors of Peg3 promoter | HeLa PEG-Prom luciferase reporter, luminescence, overnight | 360,000 tested, 1.7% active | inhibition, % at 20 µM;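 active = inhibition of at least 50% at 20 µM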
Shn3 inh set2 = inhibitors of Schnurri-3 3'UTR reporter in osteoblasts. Clone20 osteoblast Shn3 3'UTR firefly luciferase, 24 h. AID 588674. inhibition, % at 12.5 µM. 360,000 tested, 0.52% active;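 active = mean inhibition of at least 75% with every replicate also reaching 75%; inconclusive = mean inhibition at least 75% but some replicate below; inactive = mean inhibition below 75%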
MITF TRPM1 inh = reduces MITF-dependent TRPM1 promoter luciferase signal | SK-MEL-5 TRPM1 promoter luciferase, 24 h | inhibition, % at 12.5 µM | 330,000 tested, 0.83% active;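 active = mean inhibition across replicates of 60% or more, whatever share of single replicates reaches that level; inconclusive = some that reach 60%, reason not given; inactive = mean inhibition across replicates below 60%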
PAX8 reporter = inhibitors of PAX8 transcriptional activity in RMG-I cells; RMG-I TPO-luciferase reporter, SteadyGlo, 24 h; inhibition, % at 12.6 µM; 360,000 tested, 1.2% active;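 active = mean replicate inhibition at least 60% with every replicate also reaching 60%; inconclusive = only one of the two criteria is met; inactive = mean below 60% and not all replicates reaching 60%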;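 note: luciferase light reporting Pax8 driven TPO promoter activity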
EBV LMP1 NFkB = inhibitors of Epstein-Barr LMP1-induced NF-kappaB reporter. AID 504558. LMP1-induced NF-kappaB luciferase reporter cells, luminescence. inhibition, % at 12.5 µM. 350,000 tested, 0.69% active; in the data active = inhibition above about 41%; inconclusive = no clear call, values can overlap the other calls
HIF-2a inh = inhibitors of HIF-2a; 786-0 RCC cells HIF-2a reporter, luciferase luminescence, overnight; inhibition, % at 18.8 µM; 360,000 tested, 0.72% active; AID 624352;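 active = inhibition of the luminescence signal of 40% or more relative to plate controls, in a single-dose primary screen at 18.75 µM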
Numbers stand for hits; - = inactive; ? = inconclusive; . = not tested or not shown; ! = not active in a repeat.

SMILES	Peg3 prom inh	Shn3 inh set2	MITF TRPM1 inh	PAX8 reporter	EBV LMP1 NFkB	HIF-2a inh
O=C(Oc1ccc(Cl)c2cccnc12)c1cccc([N+](=O)[O-])c1	-	-	-	-	-	-
C[C@@H]1CN([C@@H](C)CO)C(=O)c2cc(NC(=O)Nc3cccc4ccccc34)ccc2O[C@@H](C)CCCCO[C@H]1CN(C)Cc1ccc(Cl)c(Cl)c1	.	.	.	-	.	.
O=C(c1ccoc1)N1CCN(c2cc(-c3ccco3)nc3cc(-c4ccccc4)nn23)CC1	73.6	-	.	-	-	-
COc1cccc(-c2cc3nc(-c4ccccc4)cc(N4CCN(C(=O)c5ccoc5)CC4)n3n2)c1	71.6	-	.	67.8	-	-
C[C@@H]1CCCCO[C@@H](CN(C)C(=O)Cc2ccccc2)[C@@H](C)CN([C@@H](C)CO)C(=O)c2cc(NC(=O)CCC(F)(F)F)ccc2O1	.	.	.	-	.	.
COc1ccccc1N1C(=O)c2cccnc2C1=O	-	-	-	-	-	-
Cc1ccccc1Cn1cnc2ccccc2c1=O	-	-	-	160	-	-
Fc1cccc(CN2C[C@@H]3N[C@H](C2)C3c2ccc(-c3ccccc3)cc2)c1 (some centres undefined)	.	.	.	89.0!	.	.
C[C@H](CO)N1C[C@H](C)[C@H](CN(C)C(=O)NC2CCCCC2)OCCCC[C@H](C)Oc2ccc(NC(=O)Nc3ccc(F)cc3)cc2C1=O	.	.	.	64.6	.	.
CCc1c(C2(O)CCCCC2)[nH]c2cc(C(F)(F)F)ccc12	67	-	-	.	-	-
O=C1c2cccc(NCCCNCCO)c2C(=O)c2cccc(NCCCNCCO)c21	109	-	86	-	-	48
COc1ccc2c(c1)C(CC(C)=O)N(c1ccc(-c3cccs3)cc1)C(c1ccsc1)=C2 (centres undefined)	.	.	.	64	.	-
C[C@H]1CN([C@@H](C)CO)S(=O)(=O)c2ccc(/C=C/c3ccccc3)cc2O[C@H]1CN(C)Cc1ccccc1	.	.	.	-	.	.
C[C@@H]1CCCCO[C@@H](CN(C)S(=O)(=O)c2ccc(Cl)cc2)[C@H](C)CN([C@@H](C)CO)C(=O)c2cc(NC(=O)CCC(F)(F)F)ccc2O1	.	.	.	-	.	.
Cn1c2ccccc2c(=O)c2cc(C#Cc3cccc(N)c3)ccc21	-	-	-	.	52.4	-
C/C=C/c1cnc2c(c1)C(=O)N([C@H](C)CO)C[C@@H](C)[C@H](CN(C)C(=O)c1cccc(F)c1)O2	.	.	.	-	.	.
COc1cc2c3nnc(-c4ccc(F)cc4)c-3cn(Cc3ccc(C)cc3)c2cc1OC	65.6	-	85.5	-	-	-
CCCCC[C@H](O)/C=C/C1C(=O)C=C[C@H]1C/C=C\CCCC(=O)OC (some centres undefined)	95	-	64	-	-	-
O=C(CCN1CCCCC1)NCC[C@H]1CC[C@H](NC(=O)C2CC2)[C@@H](CO)O1	.	.	.	-	.	.
O=C(CN1C(=O)c2ccccc2S1(=O)=O)Nc1ncc(Cl)cc1Cl	58	-	-	-	41	-
COc1ccc(S(=O)(=O)Nc2ccc3c(c2)C(=O)N([C@@H](C)CO)C[C@H](C)[C@@H](CN(C)Cc2ccc(C(F)(F)F)cc2)OCCCC[C@@H](C)O3)cc1	.	.	.	110	.	.
O=C(NCC1CC1)[C@H]1[C@H](CO)[C@H]2Cn3c(ccc(-c4cccnc4)c3=O)[C@H]2N1C(=O)NC1CCCC1	.	.	.	-	.	.
Cc1ccc(-c2nn(-c3ccccc3)cc2CNCc2ccccc2)cc1	52.9	-	-	-	-	-
O=C(c1cc(COc2ccc3c(c2)CCCC3)on1)N1CCCC1	-	-	-	-	73.1	-
O=C(Cc1ccncc1)NCC[C@@H]1CC[C@@H](NC(=O)C2CCC2)[C@@H](CO)O1	.	.	.	-	.	.
SMILES	Peg3 prom inh	Shn3 inh set2	MITF TRPM1 inh	PAX8 reporter	EBV LMP1 NFkB	HIF-2a inh
COc1ccc(/C=C2\SC(=S)N(CCC(=O)NCCc3ccc(O)cc3)C2=O)cc1	102.2	-	-	-	-	58.4
CS(=O)(=O)Nc1cccc(NC(=O)c2cccc3c(-c4cccnc4)coc23)c1	-	-	.	.	.	-
Cc1csc(NC(=O)c2cc(C)oc2C)n1	-	-	-	.	-	-
Cc1ccc(/C=C2/CNC/C(=C/c3ccc(C)cc3)C2=O)cc1	105	-	91	-	80	85
Cc1ccc(S(=O)(=O)N(C)C[C@@H]2Oc3ccc(NC(=O)CCCN(C)C)cc3CC(=O)N([C@H](C)CO)C[C@@H]2C)cc1	.	.	.	-	.	.
O=C(c1ccccc1F)N1CCN(c2cccc(C(F)(F)F)c2)CC1	-	-	-	.	-	-
COc1ccccc1S(=O)(=O)N(C)C[C@H]1Oc2cc(C#CCC3CCCC3)ccc2S(=O)(=O)N([C@@H](C)CO)C[C@@H]1C	.	.	.	82	.	.
Cc1ccccc1C(=O)N1CCN(c2ccc(NC(=O)CSc3ccc(Cl)cc3)cc2)CC1	-	-	-	.	58	-
Cc1ccc(C(=O)Nc2ncc3c(Cl)cccc3n2)cc1	-	-	-	.	51.2	-
CN(C)CCCn1c(=O)n(CCc2ccccc2)c(=O)c2c3c(sc21)CCCCC3	101.1	-	-	-	-	-
N=c1c2c(ncn1CCCO)Oc1ccc3ccccc3c1C2c1ccccc1 (centres undefined)	-	-	.	-	.	-
CCc1cc2c(=O)[nH]c(-c3ccccn3)nc2s1	96	-	-	-	-	-
O=S(=O)(N[C@H]1CC[C@H](CCNS(=O)(=O)c2ccccc2Cl)O[C@H]1CO)c1ccccc1	.	.	.	-	.	.
O=C(C=Cc1ccco1)c1ccc2ccccc2c1	-	95	-	-	-	-
CC(C)NC(=O)N(C)C[C@H]1OCCCC[C@H](C)Oc2ccc(NC(=O)C3CCCCC3)cc2C(=O)N([C@H](C)CO)C[C@H]1C	.	.	.	-	.	.
CCCCc1c(-c2ccccc2OC)ncn1CCc1ccccc1OC	.	.	.	-	.	-
Cc1noc(C)c1S(=O)(=O)Nc1ccc2c(c1)CC(=O)N([C@H](C)CO)C[C@@H](C)[C@H](CN(C)C)O2	.	.	.	-	.	.
CC(=O)Nc1cccc(-c2ccnc3c2CC(C)(C(=O)Nc2ccc(C(C)C)cc2)O3)c1 (centres undefined)	52	-	.	-	.	-
C[C@H](CO)N1C[C@H](C)[C@@H](CN(C)CC2CC2)OCCCC[C@H](C)Oc2ccc(NC(=O)CCCCCC(=O)Nc3ccccc3N)cc2C1=O	.	.	.	-	.	.
Cc1ccc(NC(=S)Nc2cccc(S(=O)(=O)Nc3c(C)n(C)n(-c4ccccc4)c3=O)c2)cc1	-	-	-	-	69	-
O=C(C1CCN(S(=O)(=O)N2CCCCC2)CC1)N1CCCCC1	-	-	-	-	56	-
COc1ccc(C)c2sc(NC(=O)CCS(=O)(=O)c3ccccc3)nc12	78	-	-	78	-	-
